Bioassay records from PubChem BioAssay.
The entries come from a sample that favours hits as a whole.
G9a inh – qHTS Assay for Inhibitors of Histone Lysine Methyltransferase G9a. G9a H3K9 monomethylation, AlphaScreen, 2 h. hit rate 8.8% among 350,000. Potency, µM (highest dose often 102 µM), for inactives: top-dose activity, negative = inhibition, hits mostly inhibitors; further: on the % scale 0 is the no-effect control and ±100 the full control effect; nearly all actives have a fitted effect of over 75% in size
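G9a (20 nM) preincubated 15 min RT with compounds, then 500 nM biotinylated H3K9 peptide and 20 uM SAM added; 2 h RT reaction. Monomethyl-H3K9 product detected by AlphaScreen with anti-H3K9me1 antibody, streptavidin donor and anti-rabbit IgG acceptor beads.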
GRP78 ERSR act – qHTS for Inducers of the Endoplasmic Reticulum Stress Response (ERSR) in Human Glioma: qHTS. U87-MG GRP78 promoter luciferase reporter, 16 h. Potency, µM, for inactives: at the highest dose activation, hits mostly activators. hit rate 0.02% among 420,000; further: series mostly up to about 76 µM; % of control where 0% means no effect; nearly all actives have a fitted effect of over 35% in size
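Stably transfected U87-MG glioma cells carrying a GRP78-based luciferase sensor; 16 h compound incubation. Luminescence end-point read 10 min after Bright-Glo addition at room temperature.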
Sfp PPTase inh – qHTS Assay for Inhibitors of Bacillus subtilis Sfp phosphopantetheinyl transferase (PPTase); 4'-phosphopantetheinyl transferase ffp (Bacillus subtilis), Q9F4F7; Potency, µM, inactives show largest response in the series, negative = inhibition, hits mostly inhibitors; Biochemical Sfp PPTase activity, qHTS; hit rate 3.5% among 310,000;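 further: the enzyme is Sfp with the accession as filed and its product quenches rhodamine fluorescence; 0% = enzyme reaction without inhibitor and -100% = no enzyme wells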
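Buffer: 50 mM Hepes-Na pH 7.6, 10 mM MgCl2, 0.01% Nonidet P-40, 0.01% BSA. Enzyme 15 nM, pre-exposed to compound 15 min; substrates then added and fluorescence change tracked over 30 min.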
12-LOX inh – Primary qHTS assay for inhibitors of human arachidonate 12S-lipoxygenase (ALOX12): Round 2. Polyunsaturated fatty acid lipoxygenase ALOX12 (Homo sapiens), P18054. AID 1671190, 2021. Potency, µM (highest dose often 108 µM), without a hit: at the highest dose activity change, negative = inhibition, usual class: inhibitors. hit rate 1.1% among 580,000. purified 12hLO, xylenol orange hydroperoxide absorbance; further: on the % scale 0 is the no-effect control and ±100 the full control effect
Target sequence (P18054 whole entry, looked up): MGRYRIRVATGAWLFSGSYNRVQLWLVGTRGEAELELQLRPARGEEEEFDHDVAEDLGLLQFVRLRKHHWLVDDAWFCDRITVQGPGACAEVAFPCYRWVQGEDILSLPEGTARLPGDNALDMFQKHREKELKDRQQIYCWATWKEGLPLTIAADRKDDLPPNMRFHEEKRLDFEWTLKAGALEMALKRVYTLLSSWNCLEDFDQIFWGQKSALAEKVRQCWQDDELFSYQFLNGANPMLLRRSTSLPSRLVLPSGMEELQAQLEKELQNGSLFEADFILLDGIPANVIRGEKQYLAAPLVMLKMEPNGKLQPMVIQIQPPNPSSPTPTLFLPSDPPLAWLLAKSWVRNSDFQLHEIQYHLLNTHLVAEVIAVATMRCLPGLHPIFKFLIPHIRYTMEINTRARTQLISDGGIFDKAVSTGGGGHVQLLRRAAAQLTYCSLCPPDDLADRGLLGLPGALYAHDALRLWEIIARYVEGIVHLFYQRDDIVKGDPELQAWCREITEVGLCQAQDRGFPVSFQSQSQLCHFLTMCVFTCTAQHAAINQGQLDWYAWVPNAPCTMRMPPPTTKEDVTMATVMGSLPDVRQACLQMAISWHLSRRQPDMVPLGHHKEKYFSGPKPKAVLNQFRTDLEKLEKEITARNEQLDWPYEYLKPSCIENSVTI
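Hydroperoxide product was detected by ferrous iron/xylenol orange as the 573 to 405 nm absorbance ratio. Arachidonic acid at 40 uM (final) was turned over for 30 min at room temperature by 150 nM human 12hLO, pH 7.0 Hepes buffer, after 15 min compound preincubation.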
VDR inh – Inhibitors of the vitamin D receptor (VDR): qHTS; Vitamin D3 receptor (Homo sapiens), P11473; VDR-SRC2-3 peptide fluorescence polarization, 2 h; Potency, µM, without a hit: max response, negative = inhibition, most hits filed as inhibitors; hit rate 0.93% among 400,000; further: on the % scale 0 is the no-effect control and ±100 the full control effect
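Signal is fluorescence polarization, reporting how far test compounds block the interaction of VDR with the SRC2-3 coregulator peptide after a 2 h room-temperature incubation.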
* = called active by the depositor; [ ] = dose if it differs, or a comment. The call rests on the fitted dose curve; in most records, active means well fitted curve in the direction sought with a large enough effect; inconclusive means small, poorly fitted or top-dose-only effect, or another doubt; inactive means no such curve, though single readings can be large; an effect the other way counts as inactive or inconclusive. Potency means the concentration at half of the fitted maximal effect.

Results for CCOc1ccc(C2NC(=O)N(Cc3noc(C4CCCCC4)n3)C3=C2C(=O)OC3)cc1 (stereo not given) ?
12-LOX inh: 4%

How did COc1ccccc1-n1c([S-])c(C(=O)Nc2ccccc2C(F)(F)F)[n+]2ccc(C(=O)NCCO)cc12 do in these assays?
G9a inh: 20µM*; GRP78 ERSR act: 1%; Sfp PPTase inh: 7%; 12-LOX inh: -11%; VDR inh: 5%

Results for COc1ccc(-c2noc([C@@H]3C[C@@H](O)CN3Cc3ccccn3)n2)cc1 ?
12-LOX inh: 65%[176 µM]

Results for O=C1C(=O)N(CCCN2CCOCC2)C(c2ccc(F)cc2)/C1=C(\O)c1ccc2c(c1)OCCO2 (stereo not given) ?
G9a inh: 45µM*; GRP78 ERSR act: 10%; Sfp PPTase inh: 8%; 12-LOX inh: -24%; VDR inh: -6%

What do the screens show for `COc1cc(CNc2ccccc2)c([N+](=O)[O-])cc1OC`?
G9a inh: 25µM*; GRP78 ERSR act: 0%; Sfp PPTase inh: 45µM*; 12-LOX inh: inconclusive; VDR inh: 1%

What do the screens show for `CC1=C(C#N)C(=O)OC(C)(C)C1`?
G9a inh: 13µM*; GRP78 ERSR act: 2%; Sfp PPTase inh: -4%; 12-LOX inh: 0%; VDR inh: inconclusive

How did N#Cc1c(NC(=O)c2ccco2)sc2c1CCC2 do in these assays?
G9a inh: 89µM*; GRP78 ERSR act: -3%; Sfp PPTase inh: -4%; 12-LOX inh: -84%; VDR inh: -10%

Results for C=C(C)CN1CCN(c2nc3c(c(=O)[nH]c(=O)n3C)n2Cc2ccccc2F)CC1 ?
12-LOX inh: -7%

How did CCCn1cc(-c2ccncc2)cc1C(=O)N1CCN(c2ccccc2F)CC1 do in these assays?
12-LOX inh: -6%

What do the screens show for `COc1cc(C(=O)N2CCC(C(=O)Nc3ccccc3)CC2)ccc1OCc1c(C)noc1C`?
12-LOX inh: -48%

Results for Cc1ccc(C)c(C(=O)c2sc(Nc3cccc(F)c3)nc2N)c1 ?
12-LOX inh: -16%

How did Nc1nnc(SCC(=O)Nc2cc(S(=O)(=O)N3CCOCC3)ccc2N2CCCC2)s1 do in these assays?
G9a inh: -6%[59 µM]; GRP78 ERSR act: -7%; 12-LOX inh: 4%; VDR inh: 8%

Results for CCOc1ccc(NC(=O)COC(=O)COc2ccc(C3SCCCS3)cc2)cc1OCC ?
12-LOX inh: 6%

What do the screens show for `COc1ccc(OC)c(NC(=O)COc2ccc(S(=O)(=O)N3CCCC3)cc2)c1`?
G9a inh: 40µM*; GRP78 ERSR act: 1%; Sfp PPTase inh: 4%; 12-LOX inh: -8%; VDR inh: -5%

How did CCCn1c(NC(=O)CCOc2ccc(C)cc2)nc2ccccc21 do in these assays?
12-LOX inh: -1%

How did Cc1cccc(C(=O)n2c(=S)nc3ccccn32)c1 do in these assays?
G9a inh: 2.2µM*; GRP78 ERSR act: -16%; Sfp PPTase inh: 40µM*; VDR inh: 79µM*

Results for CCCCCCCCCO ?
12-LOX inh: 1%[176 µM]

What do the screens show for `O=C(Cc1ccc(F)cc1)N(Cc1cccc2[nH]ccc12)C1CC1`?
12-LOX inh: 1%

How did COC(=O)c1cc(C(=O)OCC(=O)c2ccc3c(c2)NC(=O)CO3)cc([N+](=O)[O-])c1 do in these assays?
G9a inh: 50µM*; GRP78 ERSR act: -4%; 12-LOX inh: -10%; VDR inh: -10%

Results for CCOc1ccccc1NC(=O)CSc1nnc2ccc(-c3ccncc3)nn12 ?
G9a inh: -2%; GRP78 ERSR act: -1%; Sfp PPTase inh: 15%; 12-LOX inh: -5%; VDR inh: -6%

How did COc1cc(C(=S)N2CCN(c3cccc(Cl)c3)CC2)ccc1O do in these assays?
G9a inh: -5%[0.501 µM]; GRP78 ERSR act: -3%; Sfp PPTase inh: 10µM*; 12-LOX inh: 45µM*; VDR inh: 40µM*

What do the screens show for `CCN(CC)c1ccc(/C=N/N2CCOCC2)cc1`?
G9a inh: 11µM*; GRP78 ERSR act: -3%; Sfp PPTase inh: 0%; 12-LOX inh: inconclusive; VDR inh: 5%

Results for COc1ccc(CCn2c3c(c(=O)[nH]c2=S)CN(Cc2ccccc2)CN3)cc1OC ?
VDR inh: 89µM*

How did Fc1ccc(/C=N/Nc2c(Cl)cc(Cl)cc2Cl)c(F)c1 do in these assays?
12-LOX inh: 40µM*

What do the screens show for `NC(=O)c1nn(CC(=O)NCCc2ccccc2)c(=O)c2ccccc12`?
12-LOX inh: -5%

Results for CCc1ccc(NC(=O)Cn2c(-c3ccc(F)cc3)cc(C(C)=O)c2C)cc1 ?
12-LOX inh: 18%

What do the screens show for `CN(C)c1ccc(NC(=O)CSc2nc(C3CC3)nc3ccccc23)cc1`?
G9a inh: 4.5µM*; GRP78 ERSR act: 1%; Sfp PPTase inh: -22%; 12-LOX inh: inconclusive; VDR inh: -11%

What do the screens show for `COc1ccccc1NS(=O)(=O)c1ccc(C)c(NC(=O)NC2CCCCC2)c1`?
G9a inh: 0%[59 µM]; GRP78 ERSR act: -5%; Sfp PPTase inh: 6%; 12-LOX inh: -14%; VDR inh: 10%

Results for CN(C)CCn1c(=O)n(CC(=O)O)c(=O)c2c3c(sc21)COC(C)(C)C3 ?
12-LOX inh: 33%

What do the screens show for `CCCNC(=O)c1ccc2[nH]c3c(c2c1)CCCC3`?
12-LOX inh: 1%

Results for COC(=O)c1ccc(-c2ccc(C(c3c(C)[nH][nH]c3=O)c3c(C)[nH][nH]c3=O)o2)cc1 ?
G9a inh: 1.4µM*; GRP78 ERSR act: -14%; Sfp PPTase inh: 50µM*; 12-LOX inh: 35µM*; VDR inh: 35µM*

What do the screens show for `Cn1nc(CC(=O)NCC(=O)OCc2ccccc2)c2ccccc2c1=O`?
12-LOX inh: 2%

Results for COc1ccc(NS(=O)(=O)c2ccc(N3CCOCC3)c(NC(=O)C(C)C)c2)cc1 ?
G9a inh: -1%; GRP78 ERSR act: -3%; Sfp PPTase inh: 15%; 12-LOX inh: -18%; VDR inh: -12%

What do the screens show for `CCN(CC)c1ccc(NC2=C(Cl)C(=O)c3ccccc3C2=O)cc1`?
G9a inh: 1.8µM*; GRP78 ERSR act: -13%; Sfp PPTase inh: inconclusive; VDR inh: -26%

What do the screens show for `Cc1ccc(C2NC(=O)N(CC(=O)Nc3ccc(C(F)(F)F)cc3)C3=C2C(=O)OC3)cc1` (stereo not given)?
12-LOX inh: 10µM*
